Bioassay records (PubChem)
Most compounds without a hit are left out; they make up all but 1.8% or so of the library.
UBC13 polyUb – UBC13 polyubiquitin chain formation inhibitors, primary screen, biochemical, TR-FRET, uHTS; Ubiquitin-conjugating enzyme E2 N (Homo sapiens), P61088; inhibition, % at 20 µM; actives 0.47% (n = 330,000); AID 485273, 2010; in the data active = inhibition above about 45%, passing the limit was not always enough
UHRF1 binding – UHRF1 methylated DNA binding inhibitors, primary screen, counter-screen for MBD2 inhibitor project, biochemical, TR-FRET, human UHRF1, single concentration. E3 ubiquitin-protein ligase UHRF1 (Homo sapiens), Q96T88. UHRF1 binding to methylated oligo. inhibition, % at 4.4 µM. actives 0.75% (n = 370,000). AID 687016, 2013; in the data active = inhibition above about 21%;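 note: UHRF1 SRA domain binding a hemimethylated CpG hairpin DNA probe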
Target sequence (Q96T88 whole entry, looked up, the tested form may be a part): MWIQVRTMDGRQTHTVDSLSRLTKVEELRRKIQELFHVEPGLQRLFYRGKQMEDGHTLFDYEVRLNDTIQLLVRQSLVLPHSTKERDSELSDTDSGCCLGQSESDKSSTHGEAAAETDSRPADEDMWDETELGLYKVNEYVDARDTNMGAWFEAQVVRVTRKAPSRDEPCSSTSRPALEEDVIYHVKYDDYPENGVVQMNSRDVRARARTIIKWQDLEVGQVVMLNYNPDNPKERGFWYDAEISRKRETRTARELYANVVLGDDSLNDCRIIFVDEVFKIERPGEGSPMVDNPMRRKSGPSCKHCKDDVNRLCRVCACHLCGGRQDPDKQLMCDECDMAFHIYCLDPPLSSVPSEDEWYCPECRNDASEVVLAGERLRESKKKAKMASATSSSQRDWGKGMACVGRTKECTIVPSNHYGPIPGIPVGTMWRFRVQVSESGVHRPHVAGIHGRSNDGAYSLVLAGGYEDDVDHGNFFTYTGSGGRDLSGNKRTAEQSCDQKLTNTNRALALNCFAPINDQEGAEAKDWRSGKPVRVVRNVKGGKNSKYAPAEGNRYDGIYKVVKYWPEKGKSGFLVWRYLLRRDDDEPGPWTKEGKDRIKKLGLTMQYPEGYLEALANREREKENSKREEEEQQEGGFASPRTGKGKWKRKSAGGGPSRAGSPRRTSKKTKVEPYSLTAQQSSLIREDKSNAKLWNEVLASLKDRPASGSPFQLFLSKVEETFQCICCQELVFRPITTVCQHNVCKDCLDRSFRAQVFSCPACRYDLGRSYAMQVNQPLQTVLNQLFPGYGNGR
Neddyl block – inhibitors of cullin neddylation, primary screen, biochemical, TR-FRET, uHTS, NAE and Ubc12. NEDD8-conjugating enzyme Ubc12 (Homo sapiens) + NEDD8-activating enzyme E1 regulatory …. actives 0.58% (n = 360,000). AID 651699, 2012. calls only at 25 µM; in the data active = inhibition above about 36%
MBD2 inh – inhibitors of MBD2 binding to methylated DNA, primary screen, biochemical, TR-FRET, DNA-binding domain, human. AID 686964, 2013. actives 0.31% (n = 370,000). MBD2 binding to methylated oligonucleotide. inhibition, % at 4.4 µM; in the data active = inhibition above about 13%
Neddyl inh conf – blockade of NEDD8 conjugation to cullin – biochemical, TR-FRET, single concentration, confirmation; shares compounds with Neddyl block; TR-FRET cullin neddylation biochemical assay; calls only at 25 µM; actives 13% (n = 1,800); AID 652217, 2013; in the data active = inhibition above about 40%;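 note: neddylation substrate is the cullin 1 ring ligase complex with SKP2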
Large screens that a line does not name were inactive (follow-up assays come after a bar, where shown).

O=c1c2ccccc2nc2c3ccccc3cnn12	Neddyl block active | Neddyl inh conf inactive
CSc1ccccc1NC(=O)c1cc2c(=O)n3ccccc3nc2s1	Neddyl block active
O=C(O)/C=C/C(=O)Nc1ccc2nccnc2c1	Neddyl block active | Neddyl inh conf inactive
Cc1nn(-c2ccccc2)c2nc3c(cc12)C(=O)CCC3	Neddyl block active | Neddyl inh conf inactive
CC(C)NC(=O)Cn1cnc2c(cnn2-c2ccc(F)cc2)c1=O	none
Cc1cccc(C)c1N(CC(=O)NC1CCCCC1)C(=O)c1csnn1	none
CN(C)c1ccc(/C=N/NC(=O)CCCCCNC(=O)c2ccccc2)cc1	Neddyl block active | Neddyl inh conf active
CCOC(=O)c1c(NC(=O)C2CC2)sc(C)c1CC	none
CNc1c(NS(=O)(=O)c2ccc(Br)cc2)c(=O)oc2ccccc12	none
CSCCC(NC(=O)c1ccccc1Cl)C(=O)N1CCCCC1 (centres undefined)	UHRF1 binding 40.9
Fc1cc2[nH]c(=S)[nH]c2cc1Cl	Neddyl block active | Neddyl inh conf inactive
C[C@H](NC(=O)Cc1cccc2ccccc12)C(=O)NCc1ccccc1	none
Cc1occc1C(=O)N/N=C/c1ccc(N(C)C)cc1	Neddyl block active
CC(C)N(C(=O)[C@H]1C[C@H](CC(=O)NCc2ccco2)C(=O)N2CCc3c([nH]c4ccc(Cl)cc34)[C@]12C)C(C)C	none (no result: UBC13 polyUb)
CC(Sc1nc2cc([N+](=O)[O-])ccc2n1-c1cccc(C(F)(F)F)c1)C(=O)NC(N)=O (centres undefined)	UHRF1 binding 95
CCC(C(=O)NC1CCCC1)n1c(-c2ccccn2)nc2ccccc21 (centres undefined)	none (no result: UBC13 polyUb)
Cc1nn(-c2ccccc2)c(N2CCCC2)c1/C=N/NC(=O)c1ccccc1O	Neddyl block active | Neddyl inh conf inactive
CC1CCCC(C)N1C(=O)CN1c2cccc3cccc(c23)S1(=O)=O (centres undefined)	Neddyl block active | Neddyl inh conf active
COC(=O)CSC1=NS(=O)(=O)c2ccccc21	none (no result: UHRF1 binding, MBD2 inh)
CCc1c(C)nc(SCc2cccnc2)[nH]c1=O	none (no result: UHRF1 binding, MBD2 inh)
CC1(C)Cc2nc(Cl)c(C(=O)O)cc2CO1	none
CCCc1nc2c(C)cc(Br)cn2c1Cc1ccccc1C(F)(F)F	UHRF1 binding 22.0 (no result: UBC13 polyUb)
Clc1ccc(SCNc2ccccc2Cl)cc1	none
CCN(CC)S(=O)(=O)c1ccc(S(=O)(=O)Nc2cc3c(cc2C(C)=O)OCO3)cc1	none
CC1(c2nc3ccccc3[nH]2)CCC(=O)N1Cc1ccccn1 (centres undefined)	none (no result: UBC13 polyUb)
COc1ccc(C(=O)Cn2c(=O)c(CCC(=O)O)nn3c4ccccc4nc23)cc1OC	Neddyl block active | Neddyl inh conf active
Cc1ccc2nc(-c3ccc4c(c3)OCCO4)cc(C(=O)O)c2c1	Neddyl block active
O=C1CCCCC1Nc1ccc(Cl)cc1 (centres undefined)	none (no result: UBC13 polyUb)
C/C(=N\NC(=O)c1cccc(S(=O)(=O)Nc2cccc(Cl)c2)c1)c1cccs1	Neddyl block active | Neddyl inh conf inactive
O=C(O)CCc1ccc(-c2cccs2)n1CC1CCCO1 (centres undefined)	Neddyl block active | Neddyl inh conf inactive
CN(C)c1ccc(/C=N/NC(=O)Cn2nnc3ccccc32)cc1	Neddyl block active | Neddyl inh conf inactive
COc1ccc2ccc3c(c2c1)N=CC1(O3)N(C)c2ccccc2C1(C)C (centres undefined)	Neddyl block active (no result: UHRF1 binding, MBD2 inh)
COc1ccc(OC)c(C(C(=O)NC2CCCCC2)N(C(=O)c2snc(C(N)=O)c2N)c2ccccc2OC)c1 (centres undefined)	none
Cc1cccc(C)c1OCC(=O)N=Nc1c(O)[nH]c2ccc(Br)cc12	none
CCOC(=O)N1CCN(C(=O)c2ccc3nc(-c4ccccc4)c(-c4ccccc4)nc3c2)CC1	Neddyl block active | Neddyl inh conf inactive
NC(N)=NCCCC(NC(=O)c1ccccc1)C(=O)Nc1ccc([N+](=O)[O-])cc1 (centres undefined)	none
CCN(CC)c1ccc(NC(=O)Nc2cccc3ccccc23)cc1	Neddyl block active (no result: UHRF1 binding, MBD2 inh) | Neddyl inh conf inactive
O=C(CCc1ccccc1)Nc1c(F)cccc1F	none
COc1ccc(-n2cc(CNCc3cccnc3)c(-c3cccc(F)c3)n2)cc1	Neddyl block active | Neddyl inh conf active
O=C1CC2(CCCCC2)Oc2ccc(Cl)cc21	Neddyl block active | Neddyl inh conf inactive
CCOC(=O)Cn1cc(CN2C(C(=O)OC)CN(Cc3ccc(OC)cc3)CCS2(=O)=O)nn1 (centres undefined)	UHRF1 binding 80 (no result: UBC13 polyUb, Neddyl block)
CCOc1ccc(C(=O)N/N=C/c2ccc(-c3ccc(S(=O)(=O)Nc4ncccn4)cc3)o2)cc1	Neddyl block active | Neddyl inh conf active
C[C@H](NC(=O)c1ncn2c1c(=O)[nH]c1ccccc12)c1ccccc1	Neddyl block active (no result: UBC13 polyUb) | Neddyl inh conf active
CCOc1ccccc1N(C(=O)c1snc(C(N)=O)c1N)C(C(=O)NCCC(C)C)c1ccco1 (centres undefined)	Neddyl block active (no result: UHRF1 binding, MBD2 inh) | Neddyl inh conf inactive
C=C(C)C(O)COc1c2occc2c(OC)c2ccc(=O)oc12 (centres undefined)	none
COc1ccc(Cl)cc1C(=O)Nc1ccc2c(c1)OCO2	none
Cc1ccc(SCCNC(=O)/C=C/c2ccccc2Cl)cc1	UHRF1 binding 27
O=C(O)c1cc2cc(OCc3ccccc3)ccc2[nH]1	Neddyl block active | Neddyl inh conf inactive
O=C(NCCCn1ccnc1)c1ccccc1NS(=O)(=O)c1ccc(F)c(F)c1	none
CC(=O)c1cccc(NC(=O)CCCNC(=O)c2ccc(Cl)cc2)c1	none
CCCCCCCC(=O)N/N=C(\C)c1ccc(O)cc1O	Neddyl block active | Neddyl inh conf inactive
NS(=O)(=O)c1ccc(NC(=O)COC(=O)c2cn(-c3ccccc3)nc2-c2ccccc2)cc1	none
CCOC(=O)C1C(c2cccc(F)c2)NC(=S)NC1(O)C(F)(F)F (centres undefined)	UHRF1 binding 28.9
CCOC(=O)/C=c1\s/c(=C\c2ccc(C(=O)OC)cc2)c(=O)n1CC(=O)Nc1ccccc1	Neddyl block active | Neddyl inh conf inactive
Cc1nc(-c2ccccc2)sc1C(=O)NN	none
CCOC(=O)C1=C(C(=O)OCC)c2ccc(OC)c(OC)c2C1	Neddyl block active (no result: UBC13 polyUb) | Neddyl inh conf inactive
COc1ccc(S(=O)(=O)N2CCC(CN3C(=O)c4cccc5cccc(c45)C3=O)CC2)cc1	none (not shown: Neddyl block)
Cc1ccc(C2=NN(CC(=O)NCc3cccnc3)C(=O)CC2)cc1	none (no result: UHRF1 binding, Neddyl block, MBD2 inh)
O=C(CN1c2cccc3cccc(c23)S1(=O)=O)N1CCOCC1	Neddyl block active
